Results reported in PubChem BioAssay (NCI).
Compounds without any hit were thinned out: in the full panel of roughly 79,000, 15% have a hit. Rule as the data show it: active = growth inhibition above about 70%; inactive = the rest.

Assays:
[1] = NCI Yeast Anticancer Drug Screen. Data for the rad50 strain (AID 155);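 also: 0% = growth of vehicle-only cultures of the same strain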; conditions: S. cerevisiae rad50 strain growth inhibition; at 50.0 µM; stronger effect = higher value
How it was run: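 Yeast carrying a defined DNA repair defect were exposed to test compounds, and growth was compared with vehicle-treated controls to give percent inhibition.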

[2] = NCI Yeast Anticancer Drug Screen. Data for the mec2-1 strain (AID 157); conditions: S. cerevisiae mec2-1 strain, at 50.0 µM, stronger effect = higher value
How it was run: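 Growth inhibition is read against vehicle-treated controls after compound exposure of the mec2-1 yeast strain, which is defective in DNA damage repair or cell cycle control.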

[3] = NCI Yeast Anticancer Drug Screen. Data for the sgs1 mgt1 strain (AID 161);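 also: 0% = growth of cultures given vehicle only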; conditions: S. cerevisiae sgs1 mgt1 strain, at 50.0 µM, stronger effect = higher value
How it was run: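 This yeast growth screen uses a strain with defined DNA-repair lesions; compound-treated growth is compared with vehicle-treated growth.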

[4] = NCI Yeast Anticancer Drug Screen. Data for the cln2 rad14 strain (AID 165);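 also: 0% = growth equal to vehicle treated cultures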; conditions: S. cerevisiae cln2 rad14 strain, at 50.0 µM, stronger effect = higher value
How it was run: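 Growth inhibition, relative to vehicle-treated controls, is the read-out. The test organism is a yeast strain with defined genetic alterations, cln2 rad14.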

[5] = NCI Yeast Anticancer Drug Screen. Data for the bub3 strain (AID 167); conditions: S. cerevisiae bub3 mutant strain, at 50.0 µM, stronger effect = higher value
How it was run: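 Compounds were applied to a genetically altered yeast strain carrying a cell-cycle control defect. Growth inhibition was scored against vehicle-treated controls.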

[6] = NCI Yeast Anticancer Drug Screen. Data for the mlh1 rad18 strain (AID 175); conditions: S. cerevisiae mlh1 rad18 strain growth inhibition; at 50.0 µM; stronger effect = higher value
How it was run: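 Cells of a genetically altered yeast strain, deficient in DNA damage repair, were treated with compound. Their growth was then compared with that of vehicle-treated cultures to give inhibition.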

Measured: growth inhibition

CC(=O)Oc1ccc(OC(C)=O)c(C(=O)O)c1
inactive: [1] 15.1% | [2] -2.65% | [3] 2.9% | [4] -39.3% | [5] -2.3% | [6] 17.4%

COc1c(-c2ccc(F)cc2)oc2c(CC(=O)O)cccc2c1=O
inactive: [1] -0.35% | [2] -19.2% | [3] -27.1% | [4] 3.2% | [5] -7.6% | [6] -26.5%

CCOP(=O)(OCC)C(C(=O)OC)C(=O)C(=O)Nc1c(C)cc(Br)cc1C (stereo unspecified)
inactive: [1] -42.1% | [2] -17.2% | [3] -23.9% | [4] -1.8% | [5] -3.85% | [6] -17.6%

CC1(C)OC(COCCOCCCCCO)C(COCCOCCCCCO)O1 (stereo unspecified)
inactive: [1] 7.1% | [2] 3.75% | [3] 6.2% | [4] 17.9% | [5] -3.05% | [6] 6.7%

CCOC(=O)C1=C(NC(C)=O)Sc2ccccc2C1
inactive: [1] 27.9% | [2] 6.6% | [3] 1.8% | [4] -19.3% | [5] 2.45% | [6] 25%

O=S(=O)(Nc1ccc(NS(=O)(=O)c2ccccc2)nc1)c1ccccc1
inactive: [1] 13.8% | [2] -0.55% | [3] 32.1% | [4] -19.9% | [5] 5.3% | [6] -0.75%

O=c1[nH]nc(NC2Nc3ccccc3N2)c2ccccc12
inactive: [1] 17.3% | [2] 15.1% | [3] 9.15% | [4] -19.2% | [5] 6.6% | [6] 13.4%

Cc1ccc(S(=O)(=O)/C(C#N)=C/NC(=S)Nc2ccc(C)cc2C)cc1
inactive: [1] -53.7% | [2] -26.9% | [3] -30.8% | [4] -41.4% | [5] -40.5% | [6] -41.4%

CC1CC(C)CN(S(=O)(=O)c2cc(Cl)c(Oc3ccc([N+](=O)[O-])cc3Cl)c(Cl)c2)C1 (stereo unspecified)
inactive: [1] 7.8% | [2] -28.3% | [3] 3.75% | [4] 34.4% | [5] -11.3% | [6] -2.45%

c1ccc(N=C(c2ccccc2)c2ccccc2)cc1
inactive: [1] 9.25% | [2] -6.65% | [3] -6.05% | [4] -6.65% | [5] -7.65% | [6] 26.3%

O=C(OCCCl)C1CC2C=CC1C2 (stereo unspecified)
inactive: [1] -4.5% | [2] -10.1% | [3] 3.85% | [4] 8.25% | [5] -7.2% | [6] -3.4%

CNC(=O)OCc1c(COC(=O)NC)c2n(c1C)CS(=O)(=O)C2
inactive: [1] -6.15% | [2] -16% | [3] -10.4% | [4] 6.5% | [5] 12.1% | [6] 15.5%

O=c1n(-c2ccccc2)c(=O)n2n1C1C=CC2C23C=CC12CCCC3 (stereo unspecified)
inactive: [1] 13.8% | [2] 7.85% | [3] 9.05% | [4] 12% | [5] 26.2% | [6] 22.8%

CC(C)(Br)C(=O)N1CCN(C(c2ccccc2)c2ccccc2)CC1
inactive: [1] 3.15% | [2] 8.2% | [3] 2.3% | [4] -0.15% | [5] -0.3% | [6] 14.7%

Cc1ccccc1/C=N\N=C\c1ccco1
inactive: [1] -0.5% | [2] -6.5% | [3] -5.25% | [4] -10.7% | [5] 18.1% | [6] 44.6%

O=C1c2cc(O)c(O)cc2O[C@H](c2ccc(O)c(O)c2)[C@H]1O
inactive: [1] 2.15% | [2] -35.1% | [3] 11.8% | [4] 16.2% | [5] -8.7% | [6] -46.7%

COc1ccc(-c2ccccc2C(=O)O)cc1
inactive: [1] -2.65% | [2] -14.8% | [3] 5.8% | [4] -12.5% | [5] -7.2% | [6] 8.1%

N#CCc1n[nH]c(Cc2ccccc2)n1
inactive: [1] 2.35% | [2] 6.6% | [3] 3.9% | [4] 7.6% | [5] 0.8% | [6] 12.4%

CCN(Cc1ccc(S(=O)(=O)O)cc1)c1cccc(S(=O)(=O)O)c1
inactive: [1] 14.1% | [2] 26.4% | [3] 18.4% | [4] -20.9% | [5] -18.2% | [6] 9.35%

O=C(NNC(=O)C(Oc1ccccc1)c1ccccc1)C(Cl)Cl (stereo unspecified)
inactive: [1] -9.5% | [2] 4.55% | [3] 0.55% | [4] -2.45% | [5] 10.3% | [6] 5.9%

CCCCCCc1c(C)nc(N)[nH]c1=O
inactive: [1] 7.55% | [2] -3.85% | [3] -13.4% | [4] -67.7% | [5] 10% | [6] -1.05%
